KB-V1 MDR tox = KB-V1 MDR subline cytotoxicity; KB-V1 MDR cells viability, CellTiter-Glo, 72 h; Potency, µM (top dose mostly 46.1 µM), actives largely listed as cytotoxic; 400,000 compounds, 3.4% hits; AID 1347076; also: nearly all actives have a fitted effect of over 60% in size
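Compound-treated KB-V1 multidrug-resistant cells, 72 h, 37 degrees C; viability by CellTiter-Glo. Fitted qHTS curves give the values.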
HT1080NT lethal = kills 2HG-producing HT-1080-NT fibrosarcoma cells; HT-1080-NT fibrosarcoma viability, CellTiter-Glo ATP luminescence, 48 h; Potency, µM (highest dose often 46.1 µM), usual class: cytotoxic; 360,000 compounds, 1.6% hits;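 also: NT is the 2HG producing partner of a matched IDH1 knockdown line; nearly all actives have a fitted effect of over 55% in size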
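Fibrosarcoma NT cells, 750 per well in 5% FBS RPMI, were exposed to compound for 48 hours. Viability: CellTiter-Glo luminescence.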
SW480 rereplic = inducers of DNA re-replication in SW480 colon cancer cells | SW480 DNA re-replication, Hoechst DNA content imaging, 48 h | Potency, µM (titrated, usually from 46.1 µM), usual class: activators | AID 624297 | 340,000 compounds, 1.8% hits; also: nearly all actives have a fitted effect of over 55% in size
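250 cells/well; 23 nL cpd via pin tool; 48 hr, 37 C, 5% CO2; Hoechst 40 min; imager read of total nuclear intensity, ex 405/em 500-530 nm.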
HT1080 IDH1KD tx = kills HT-1080 cells with IDH1 knockdown; AID 686971; Potency, µM (highest dose often 46.1 µM), most hits filed as cytotoxic; 360,000 compounds, 2% hits; HT-1080 IDH1 knockdown viability, ATP luminescence, 48 h
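CellTiter-Glo luminescence after 48 h compound exposure at 37 degrees C of IDH1-knockdown HT-1080 cells in 5% FBS RPMI. %Activity scaled between DMSO wells and cell-free media wells, with curves fitted and assigned curve classes.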
KB-3-1 tox = KB-3-1 parental cell cytotoxicity; KB-3-1 viability, CellTiter-Glo ATP luminescence, 72 h; Potency, µM (doses to about 46.1 µM), hits mostly cytotoxic; 400,000 compounds, 1.4% hits; AID 1347075; also: nearly all actives have a fitted effect of over 60% in size
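KB-3-1 cells, DMEM (no phenol red) + 10% FBS; compound by pin transfer, 72 h, 37 °C. Readout: CellTiter-Glo luminescence after 10 min. Data normalized, curve-fitted.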
MCF10A rereplic = induces DNA re-replication in MCF 10a normal breast cells; 350,000 compounds, 2.9% hits; Potency, µM (series often up to 46.1 µM), actives largely listed as activators; MCF 10A DNA re-replication, Hoechst nuclear intensity, 48 h; AID 624296; also: nearly all actives have a fitted effect of over 50% in size
Each line names hits and unclear results; the compound was inactive in the other large screens; ! = a repeat was not active. In the library only some 7.9% were active in any assay of this set; here they are far more common. Calls follow the shape of the dose curve; as a rule, active = well fitted curve in the direction sought with a large enough effect; inconclusive = small, poorly fitted or top-dose-only effect, or another doubt; inactive = no such curve, though single readings can be large; an effect the other way counts as inactive or inconclusive.

CCOC(=O)N1CCN(C(=O)CS(=O)(=O)c2cn(Cc3ccccc3C)c3ccccc23)CC1	KB-V1 MDR tox inconclusive
CCOc1ccc(N2C(=O)C3=C(C(c4ccc(Cl)cc4)=NCCN3)C2c2cccnc2)cc1 (stereo not given)	HT1080NT lethal inconclusive, SW480 rereplic inconclusive, HT1080 IDH1KD tx 15µM, KB-3-1 tox inconclusive, MCF10A rereplic inconclusive
CCOC(=O)C1=C(COc2ccccc2)NC(=O)NC1c1ccc(Br)cc1 (stereo not given)	none
CC(C)c1ccc2oc(-c3ccc(N)cc3)nc2c1	KB-V1 MDR tox 21µM, HT1080NT lethal inconclusive, KB-3-1 tox inconclusive
COc1cc(CN2CCN(C(c3ccccc3)c3ccccc3)CC2)cc(OC)c1OC	HT1080 IDH1KD tx inconclusive
COC(=O)c1cc(C)nc2c1C(=O)C(=O)C=C2N1CCOCC1	KB-V1 MDR tox inconclusive, HT1080NT lethal 6.5µM, SW480 rereplic inconclusive, HT1080 IDH1KD tx 5.2µM, KB-3-1 tox inconclusive, MCF10A rereplic inconclusive
CCCc1cc(-c2ccc(O)c(OCC)c2)c(C#N)c(N)n1	KB-V1 MDR tox inconclusive, HT1080 IDH1KD tx inconclusive, KB-3-1 tox inconclusive
Cc1csc(SCC(=O)Nc2cccc(C)c2C)n1	KB-V1 MDR tox 16µM
Cc1noc(C)c1COc1ccccc1C(=O)N1CCN(S(=O)(=O)c2ccccc2C#N)CC1	KB-V1 MDR tox 15µM
CCOc1cc(CNCCc2ccc(S(N)(=O)=O)cc2)ccc1OCc1ccccc1	KB-V1 MDR tox inconclusive, HT1080NT lethal inconclusive, SW480 rereplic inconclusive, HT1080 IDH1KD tx inconclusive, KB-3-1 tox inconclusive, MCF10A rereplic 21µM
COc1ccc(-c2c(-c3ccsc3)oc(=O)c3cc(OC)c(OC)cc23)cc1	none
CCc1cccc2c(N=O)c(O)[nH]c12	KB-V1 MDR tox 16.4µM, KB-3-1 tox inconclusive
CC(=N/O)/C(C)=N\NC(=O)c1ccccn1	none
COc1cccc(NC(=O)N(CCCN2CCOCC2)C(C)c2cc3ccccc3o2)c1 (stereo not given)	HT1080NT lethal 15.8µM
O=C(Nc1ccccc1)C1=C[C@H](c2ccccc2)C[C@H](OCc2ccc(CO)cc2)O1	none
Cc1cc(C)cc(NC(=O)CSc2nnc(CN3CCOCC3)n2C)c1	none
COc1ccc(NC(=O)N(C)[C@H]2C[C@H]3c4[nH]c5ccc(-c6cccc(C)c6)cc5c4CCN3C[C@H]2[C@H](C)O)cc1	KB-V1 MDR tox inconclusive, HT1080NT lethal 23µM, HT1080 IDH1KD tx inconclusive, KB-3-1 tox inconclusive (no result: SW480 rereplic, MCF10A rereplic)
COc1ccc(-c2coc3c(C(=O)NCc4ccccc4)cccc23)c(C)c1	KB-V1 MDR tox inconclusive, HT1080NT lethal inconclusive, HT1080 IDH1KD tx inconclusive (no result: SW480 rereplic, MCF10A rereplic)
O=C(Nc1ccc(S(=O)(=O)NC2=NCCCCC2)cc1)c1ccc([N+](=O)[O-])s1	KB-V1 MDR tox inconclusive, HT1080NT lethal inconclusive, SW480 rereplic 13µM, HT1080 IDH1KD tx inconclusive, KB-3-1 tox 6.51µM, MCF10A rereplic inconclusive
COC(=O)c1ccc(CSc2nccn2C)cc1	none
O=C(Nc1ccc(Br)cc1)c1cccc(N2C(=O)C3C4CCC(C4)C3C2=O)c1 (stereo not given)	KB-V1 MDR tox inconclusive, MCF10A rereplic inconclusive
CCCCCCCCN1C(=O)[C@H](CC(=O)NCc2cccc(C(F)(F)F)c2)C[C@@]2(C(=O)OC)CC(C)(C)CC=C12	KB-V1 MDR tox 23.1µM, HT1080NT lethal inconclusive, HT1080 IDH1KD tx inconclusive, KB-3-1 tox inconclusive (no result: SW480 rereplic, MCF10A rereplic)
CCNc1cc(S(=O)(=O)C(F)(F)F)ccc1N	KB-V1 MDR tox 23µM, KB-3-1 tox inconclusive
O=C(O)C1CC(c2ccccc2)=NO1 (stereo not given)	none
CN(Cc1nc2ccccc2c(=O)[nH]1)C(=O)c1cc(-c2ccc(Br)cc2)nc2ccccc12	KB-V1 MDR tox 15µM, MCF10A rereplic inconclusive
CCCCCCCCN1[C@@H](CC(C)=O)c2cc(C(F)(F)F)ccc2S1(=O)=O	KB-V1 MDR tox 18µM!, SW480 rereplic inconclusive, KB-3-1 tox inconclusive
Cc1cscc(C)c1=S	none (no result: SW480 rereplic, MCF10A rereplic)
COc1ccc(-c2cc(-c3ccccc3)nc(NN)n2)cc1OC	HT1080NT lethal inconclusive, SW480 rereplic inconclusive, HT1080 IDH1KD tx inconclusive
CCN(CC)S(=O)(=O)c1ccc(-c2nnc(SCC(=O)N3c4ccccc4CC3C)o2)cc1 (stereo not given)	KB-V1 MDR tox inconclusive
CCCCN(CC)CCNc1c(NC2CCN(C(=O)OCC)CC2)c(=O)c1=O	KB-V1 MDR tox inconclusive, KB-3-1 tox inconclusive
O=S(=O)(N/N=C/c1ccccc1OCc1ccc(Cl)cc1)c1ccccc1	KB-V1 MDR tox 16µM, HT1080NT lethal inconclusive, SW480 rereplic inconclusive, KB-3-1 tox inconclusive, MCF10A rereplic 3.3µM
O=C(CN(Cc1ccccc1F)S(=O)(=O)c1ccc(Cl)cc1)NCCC1=CCCCC1	KB-V1 MDR tox 6.5µM, HT1080NT lethal inconclusive, HT1080 IDH1KD tx inconclusive, KB-3-1 tox inconclusive, MCF10A rereplic inconclusive
CC(C)Oc1ccc(C(=O)Nc2ccc(Cl)c(S(=O)(=O)Nc3ccc(Cl)cc3)c2)cc1	KB-V1 MDR tox 5.8µM, HT1080NT lethal inconclusive, SW480 rereplic inconclusive, KB-3-1 tox inconclusive, MCF10A rereplic inconclusive
Cc1ccc(N2C(=O)N3[C@H](c4ccc(Cl)cc4)[C@@H]4C(=O)N(C5CCCCC5)C(=O)[C@@H]4[C@]3(Cc3ccccc3)C2=O)cc1	none
CC(C)OC(=O)Nc1ccc2c(c1)N(C(=O)N1CCN(C)CC1)c1ccccc1CC2	KB-V1 MDR tox inconclusive, HT1080NT lethal 23µM, HT1080 IDH1KD tx 23µM, KB-3-1 tox inconclusive, MCF10A rereplic inconclusive
Cn1nccc1NC(=O)Nc1cccc(Br)c1	KB-V1 MDR tox inconclusive
CO[C@H]1CN(C)C(=O)c2cc(NS(=O)(=O)c3ccccc3)ccc2OC[C@@H](C)N(Cc2ccccn2)C[C@@H]1C	none (no result: SW480 rereplic, MCF10A rereplic)
O=C(C1CCN(Cc2ccc(F)cc2)CC1)N(CCO)Cc1ccccc1	none
N#CCSc1n[nH]c2nc3c(c(=O)n12)C1(CCCC1)Cc1ccccc1-3	MCF10A rereplic 10µM
Cc1ccc2oc(C(=O)N(Cc3ccc(N(C)C)cc3)C3CCS(=O)(=O)C3)c(C)c2c1 (stereo not given)	none (no result: KB-V1 MDR tox, KB-3-1 tox)
CC1(C)Cc2c(C#N)c(NCCO)nc(-c3ccco3)c2CO1	KB-V1 MDR tox inconclusive, SW480 rereplic 18µM, MCF10A rereplic 23µM
CN(C)S(=O)(=O)c1cccc(NC(=O)Cc2ccc(Cl)cc2)c1	KB-V1 MDR tox 21µM, MCF10A rereplic inconclusive
O=C(Nc1ccc(F)cc1)Nc1ccc2c(c1)OCO2	none
CCNc1nc(NCC)nc(-n2nc(C)cc2C)n1	KB-V1 MDR tox inconclusive, HT1080NT lethal 2µM, HT1080 IDH1KD tx 0.89µM
COc1cccc(CNC(=O)COc2ccc(C(=O)c3ccccc3)cc2)c1	KB-V1 MDR tox 21µM, HT1080NT lethal inconclusive, SW480 rereplic inconclusive, HT1080 IDH1KD tx inconclusive, KB-3-1 tox inconclusive, MCF10A rereplic inconclusive
COc1cccc(C(c2sc3nc(C)nn3c2O)N2CCC3(CC2)OCCO3)c1 (stereo not given)	none (no result: SW480 rereplic)
COc1cccc(C(=O)Nc2ccc(-n3nncc3-c3ccc(Br)cc3)cc2)c1OC	none (no result: HT1080NT lethal, SW480 rereplic, HT1080 IDH1KD tx, MCF10A rereplic)
CN(C)c1ccc(N=Nc2nc3ccccc3n2C)cc1	KB-V1 MDR tox inconclusive, SW480 rereplic inconclusive

Screening data: PubChem, National Center for Advancing Translational Sciences (NCATS)
